ChEMBL document CHEMBL4513149, “CO-ADD screening of MMV (CH) - MMV compounds” (2021)
Entries with a potency or affinity are not part of this list.

Experiments:
Klebsiella pneumoniae = conditions: Concentration 20 uM; ASSAY_TEST Inhibition of Bacterial Growth; detection method Absorption (OD600); MEDIA CAMHB; plate type 384well; NBS; CORNING #3640; time 18 hr
Candida albicans = conditions: 20 µM
Cryptococcus neoformans = conditions: Concentration 20 uM; ASSAY_TEST Inhibition of Fungal Growth; detection method Resazurin; Absorption (OD600-OD570); plate type 384well; NBS; CORNING #3640

## O=C(CCC1CCCCC1)Nc1cccc(-c2nnc(-c3ccco3)o2)c1
Klebsiella pneumoniae
  Inhibition: 9.71%
Candida albicans
  Inhibition: 5.6%
Cryptococcus neoformans
  Inhibition: -12.99%

## COc1ccc2nc(C)cc(OCC(=O)Nc3ccccc3OC)c2c1
Klebsiella pneumoniae
  Inhibition: 17.25%
Candida albicans
  Inhibition: 0.63%
Cryptococcus neoformans
  Inhibition: -5.56%

## Nc1ncc(Br)cc1-c1nc2cc(Cl)cnc2[nH]1
Klebsiella pneumoniae
  Inhibition: 20.39%
Candida albicans
  Inhibition: 9.81%
Cryptococcus neoformans
  Inhibition: 7.04%

## O=C1N(Cc2cc3ccccc3s2)CC2CN(Cc3ccccc3)CCN12 (stereo unspecified)
Klebsiella pneumoniae
  Inhibition: 2.73%
Candida albicans
  Inhibition: 2.62%
Cryptococcus neoformans
  Inhibition: -4.73%

## CC(C)(C)c1cnc(NC(=O)c2ccccc2O)s1
Klebsiella pneumoniae
  Inhibition: 10.5%
Candida albicans
  Inhibition: 11.6%
Cryptococcus neoformans
  Inhibition: 5.21%

## COc1cc2ncnc(NC3CCN(Cc4ccccc4)CC3)c2cc1OC
Klebsiella pneumoniae
  Inhibition: 10.11%
Candida albicans
  Inhibition: 2.88%
Cryptococcus neoformans
  Inhibition: 4.42%

## c1ccc(Oc2ccc(-c3cc(C4CCOCC4)[nH]n3)cc2)cc1
Klebsiella pneumoniae
  Inhibition: 16.38%
Candida albicans
  Inhibition: 7.75%
Cryptococcus neoformans
  Inhibition: 0.97%

## COc1cc(NC(=O)Cc2nn(C)c(=O)c3ccccc23)ccc1Cl
Klebsiella pneumoniae
  Inhibition: 12.64%
Candida albicans
  Inhibition: 6.72%
Cryptococcus neoformans
  Inhibition: -0.85%

## NC(=O)c1cc(Br)ccc1OCCOc1ccccc1
Klebsiella pneumoniae
  Inhibition: 10.17%
Candida albicans
  Inhibition: 10.7%
Cryptococcus neoformans
  Inhibition: -9.83%

## CCc1nc2ccc(C(=O)NCc3ccc4c(c3)OCO4)cn2c1N(C)Cc1cccs1
Klebsiella pneumoniae
  Inhibition: 5.86%
Candida albicans
  Inhibition: 3.04%
Cryptococcus neoformans
  Inhibition: -6.4%

## Clc1cccc(CO[C@H]2CCc3ccccc3[C@@H]2n2ccnn2)c1
Klebsiella pneumoniae
  Inhibition: 8.29%
Candida albicans
  Inhibition: 10.9%
Cryptococcus neoformans
  Inhibition: -3.55%

## CC(C)(C(=O)Nc1ccc(F)cc1)n1cc(-c2ccccc2F)cn1
Klebsiella pneumoniae
  Inhibition: 12.71%
Candida albicans
  Inhibition: 7.41%
Cryptococcus neoformans
  Inhibition: -7.47%

## CCCCS(=O)(=O)Nc1ccc2cnn(C)c2c1
Klebsiella pneumoniae
  Inhibition: 10.18%
Candida albicans
  Inhibition: 2.57%
Cryptococcus neoformans
  Inhibition: -4.93%

## O=C(NC1CC1)c1ccc(CSCc2ccccc2Cl)o1
Klebsiella pneumoniae
  Inhibition: 1.21%
Candida albicans
  Inhibition: 7.77%
Cryptococcus neoformans
  Inhibition: -0.4%

## O=C(Nc1nc(-c2ccccn2)cs1)c1cncn1-c1ccccc1
Klebsiella pneumoniae
  Inhibition: 11.31%
Candida albicans
  Inhibition: 1.74%
Cryptococcus neoformans
  Inhibition: -8.18%

## CNc1cc(C)nc(C2CN(C(=O)c3n[nH]c4ccccc34)CCO2)c1 (stereo unspecified)
Klebsiella pneumoniae
  Inhibition: 20.78%
Candida albicans
  Inhibition: 2.95%
Cryptococcus neoformans
  Inhibition: -9.16%

## O=C(NCCN1CCCC1)c1cc(NCCN2CCOCC2)nc2ccc(Cl)cc12
Klebsiella pneumoniae
  Inhibition: 16.49%
Candida albicans
  Inhibition: 2.97%
Cryptococcus neoformans
  Inhibition: -7.83%

## CC1CC1C(=O)NC1CCN(CC2(c3ccccc3)CCCCC2)CC1 (stereo unspecified)
Klebsiella pneumoniae
  Inhibition: 16.4%
Candida albicans
  Inhibition: 3.19%
Cryptococcus neoformans
  Inhibition: -6.72%

## CC1(COc2ccc(N3CCC(Oc4ccc(OC(F)(F)F)cc4)CC3)cc2)Cn2cc([N+](=O)[O-])nc2O1 (stereo unspecified)
Klebsiella pneumoniae
  Inhibition: 19.71%
Candida albicans
  Inhibition: 20.4%
Cryptococcus neoformans
  Inhibition: -2.75%

## c1coc(CNc2nc(N3CCCCC3)nc3ccccc23)c1
Klebsiella pneumoniae
  Inhibition: 7.9%
Candida albicans
  Inhibition: 4.06%
Cryptococcus neoformans
  Inhibition: -16.26%

## COC(=O)c1ccc(F)cc1NS(=O)(=O)c1cccc(-c2cnn(Cc3ccccc3)c2)c1
Klebsiella pneumoniae
  Inhibition: 14.02%
Candida albicans
  Inhibition: 6.83%
Cryptococcus neoformans
  Inhibition: 12.85%

## Cc1cc(C(=O)Nc2cnn(Cc3ccc(Cl)cc3Cl)c2)no1
Klebsiella pneumoniae
  Inhibition: -11.81%
Candida albicans
  Inhibition: 11.5%
Cryptococcus neoformans
  Inhibition: -4.75%

## CC(C)(C)c1cc(C(=O)Nc2cccnc2)cc(C(=O)Nc2cccnc2)c1
Klebsiella pneumoniae
  Inhibition: 16.7%
Candida albicans
  Inhibition: 3.35%
Cryptococcus neoformans
  Inhibition: -7.29%

## CCCS(=O)(=O)N1CCC(CO)(Cc2ccccc2C(F)(F)F)CC1
Klebsiella pneumoniae
  Inhibition: 9.23%
Candida albicans
  Inhibition: 3.76%
Cryptococcus neoformans
  Inhibition: -2.93%

## Cc1cc2ccccc2n1CC(=O)N1CC(C(=O)N2CCCCC2)Oc2ccccc21 (stereo unspecified)
Klebsiella pneumoniae
  Inhibition: 14.31%
Candida albicans
  Inhibition: 4.16%
Cryptococcus neoformans
  Inhibition: -5.34%

## CC(C)C(C(=O)Nc1ccc(S(=O)(=O)N(C)C)cc1)c1ccc(Cl)cc1 (stereo unspecified)
Klebsiella pneumoniae
  Inhibition: -12.7%
Candida albicans
  Inhibition: 4.83%
Cryptococcus neoformans
  Inhibition: -3.24%

## COC(=O)C1=C(C)NC(C)=C(C(=O)OC(C)C)C1c1cccc2nonc12 (stereo unspecified) [ISRADIPINE]
Klebsiella pneumoniae
  Inhibition: 6.29%
Candida albicans
  Inhibition: 4.19%
Cryptococcus neoformans
  Inhibition: -10.15%

## COc1ccc(C2=NN(C3CCCCCC3)C(=O)C2(C)C)cc1OCCCCOc1ccc(-c2nn[nH]n2)cc1
Klebsiella pneumoniae
  Inhibition: 0.76%
Candida albicans
  Inhibition: 5.32%
Cryptococcus neoformans
  Inhibition: -17.73%

## COc1ccc(OC(C)C(=O)Nc2ccc(Cl)cc2C)cc1 (stereo unspecified)
Klebsiella pneumoniae
  Inhibition: 4.92%
Candida albicans
  Inhibition: 7.33%
Cryptococcus neoformans
  Inhibition: 5.96%

## CC(C)(C)OC(=O)N1CCN(c2nccc(-c3ccc(-c4ccc(Cl)cc4)s3)n2)CC1
Klebsiella pneumoniae
  Inhibition: 5%
Candida albicans
  Inhibition: 3.84%
Cryptococcus neoformans
  Inhibition: -6.76%

## CNC(=O)C1Cc2c([nH]c3cc(Cl)ccc23)C2(CCN(CCc3ccccc3)CC2)N1 (stereo unspecified)
Klebsiella pneumoniae
  Inhibition: 10.39%
Candida albicans
  Inhibition: 3.22%
Cryptococcus neoformans
  Inhibition: -13.49%

## O=C1COCc2ccc(Br)cc2N1Cc1ccc(C(F)(F)F)cc1
Klebsiella pneumoniae
  Inhibition: 17.24%
Candida albicans
  Inhibition: 8.78%
Cryptococcus neoformans
  Inhibition: -5.61%
